Compounds with a hit are over-represented: about 2.3% of the library has one in this group of screens.
AmpC inh detg – AmpC beta-lactamase inhibition with detergent present. hit rate 0.041% among 370,000. AmpC hydrolysis of nitrocefin, absorbance 480 nm, 0.01% Triton. Potency, µM (series often up to 114 µM), inactives show at the top dose activity change, negative = inhibition, most hits filed as inhibitors;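 further: 0% = no-compound wells and -100% = no-enzyme wells; nearly all actives have a fitted effect of over 25% in size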
Target sequence (P00811 whole entry, looked up): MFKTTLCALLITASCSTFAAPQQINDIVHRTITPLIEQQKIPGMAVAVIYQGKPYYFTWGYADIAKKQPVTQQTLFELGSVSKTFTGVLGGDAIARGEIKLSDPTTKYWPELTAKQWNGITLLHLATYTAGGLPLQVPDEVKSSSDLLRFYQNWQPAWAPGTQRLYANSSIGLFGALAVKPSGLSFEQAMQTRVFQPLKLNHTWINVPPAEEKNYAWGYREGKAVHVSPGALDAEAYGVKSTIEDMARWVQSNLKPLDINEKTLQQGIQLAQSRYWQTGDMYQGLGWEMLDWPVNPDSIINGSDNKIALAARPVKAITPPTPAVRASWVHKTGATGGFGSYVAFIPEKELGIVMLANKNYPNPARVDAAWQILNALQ
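20 mM phosphate pH 7.0 + 0.01% (detergent screen) or 0.0001% Triton X-100; 5.3 nM AmpC reagent; cpd preinc 15 min RT; nitrocefin (800 uM stock) to start; A480 q20 s × 4 min; Activity was normalised to no-enzyme and no-compound control wells.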
Marburg entry inh – inhibitors of Marburg virus binding or cell entry; Potency, µM (series often up to 37.8 µM), for the others: at the top dose activity change, negative = inhibition, usual class: inhibitors; Marburg virus pseudotyped entry inhibition, cell reporter; hit rate 1.8% among 300,000; calls by dose curve; tested in HEK293 cells
AMA1-RON2 inh – disrupts binding of P. falciparum AMA1 to RON2 | AlphaScreen AMA1-biotinylated RON2 peptide binding | Potency, µM (titrated, usually from 58.2 µM), for inactives: top-dose activity change, negative = inhibition, most hits filed as inhibitors | hit rate 0.2% among 360,000;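 further: 0% = vehicle wells and -100% = peptide control; nearly all actives have a fitted effect of over 45% in size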
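AMA1 (3D7) with his tag at 25 nM final met compounds first, then biotinylated RON2 peptide at 25 nM; detection used donor plus acceptor beads, 10 µg/mL apiece, read by AlphaScreen after 30 min at room temperature.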
LASV entry inh – blocks Lassa virus binding to or entry into cells | Potency, µM (titrated, usually from 37.9 µM), for inactives: at the highest dose activity change, negative = inhibition, hits mostly inhibitors | Lassa virus pseudotype entry inhibition, cell reporter | hit rate 1.2% among 300,000 | AID 540256; calls by dose curve; tested in HEK293 cells; further: nearly all actives have a fitted effect of over 50% in size
AmpC no deterg – AmpC beta-lactamase inhibition without detergent; P00811; AmpC nitrocefin hydrolysis, absorbance 480 nm, 0.0001% Triton; Potency, µM (highest dose often 57.1 µM), for inactives: top-dose activity change, negative = inhibition, hits mostly inhibitors; hit rate 0.52% among 330,000; AID 485341;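 further: plate controls were no compound for no effect and no enzyme for full effect; nearly all actives have a fitted effect of over 20% in size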
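20 mM phosphate pH 7.0 + 0.01% (detergent screen) or 0.0001% Triton X-100; 5.3 nM AmpC reagent; cpd preinc 15 min RT; nitrocefin (800 uM stock) to start; A480 q20 s × 4 min; Activity was normalised to no-enzyme and no-compound control wells.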
The depositor's hits bear a star; ? = inconclusive; / = no result given; [ ] = remark or other dose. Unless noted, the call rests on the fitted dose curve; in most records, active means well fitted curve in the direction sought with a large enough effect; inconclusive means small, poorly fitted or top-dose-only effect, or another doubt; inactive means no such curve, though single readings can be large; an effect the other way counts as inactive or inconclusive. Unless noted, on the % scale 0 is the no-effect control and ±100 the full control effect; potency means the concentration at half of the fitted maximal effect.

SMILES	AmpC inh detg	Marburg entry inh	AMA1-RON2 inh	LASV entry inh	AmpC no deterg
O=C(NCc1ccccc1Cl)C(=O)NCC(c1ccco1)S(=O)(=O)c1cccs1 (configuration not stated)	3.2%	/	/	-20.8%[46.1 µM]	/
CCn1ccnc1CN(C)Cc1cn(-c2ccccc2)nc1-c1ccc(OC)cc1F	1.4%	10µM*	48.2%	?	142.3%
COc1ccc2c(CC(=O)OCC(=O)Nc3ccc(C)cc3)coc2c1	-13.8%	/	-8.1%	/	-33.3%
CCOCCCNC(=O)c1cc(C)nn1-c1ccccc1	?	/	6.1%	/	3.16µM*
COc1cc(NC(=O)c2cc3ccccc3cc2O)c(OC)cc1Cl	-5.4%	/	-0.8%	/	3.55µM*
CCn1cc(C(=O)NC(C)CCc2ccccc2)c(=O)c2cc(S(=O)(=O)N(C)C)ccc21 (configuration not stated)	1.1%	?	4.5%	6.31µM*	148.9%
C#CCCCON=C1C[C@@H](O)[C@H](O)[C@H]2[C@@H]3C(=O)N(C4CCCCC4)C(=O)[C@@H]3CC[C@@H]12	/	42.8%[14.2 µM]	/	/	/
Clc1ccc(OCCCN2CCCCC2)c(Br)c1	-11.6%	14.6µM*	14.4%	?	-5.1%
CN(C(=O)c1ccco1)c1nc(CC(=O)Nc2ccccc2)cs1	1.9%	17.8µM*	-5.5%	24.9%	-19.0%
Cc1ccc(NC(=O)c2ccc(NCCCN3CCC(C)CC3)c([N+](=O)[O-])c2)cc1F	2.9%	?	-11.6%	-9.5%	-19.3%
COc1cc(/C=C\C(=O)NCc2ccc3c(c2)cc(C)n3C)cc(OC)c1OC	-1.0%	5.17µM*	-19.9%	?	35.8%
Cc1cccc(-c2noc(CNC(=O)c3ccccc3Br)n2)c1	12.7%	?	/	-15.4%[46.1 µM]	/
Cc1cc2oc(C(=O)N(Cc3ccc(N(C)C)cc3)CC3CCCO3)c(C)c2cc1C (configuration not stated)	-1.1%	?	14.1µM*	?	67.2%
C/C=C/c1ccc(OCCCCN2C(=O)NC(C)(C)C2=O)c(OC)c1	4.6%	?	15.5%	18.3µM*	123.4%
COc1cc(/C=C2/SC(=S)N(Cc3ccccc3)C2=O)ccc1O	15.8%	12.5%[46.1 µM]	-8.4%	3.9%[46.1 µM]	-36.7%
COc1ccc(CC(=O)Nc2cccc(-c3csc(C)n3)c2)cc1	?	?	4.0%	?	-19.0%
CC1CN(CCOc2ccc(F)cc2)CC(C)O1 (configuration not stated)	-19.6%	/	20µM*	/	-13.9%
COc1ccccc1-c1cc(C(=O)N/N=C/c2sccc2C)c2ccccc2n1	-0.1%	12.6µM*	-2.3%	?	21.8%
COc1ccc(N2CCN(CC(O)COC(c3ccccc3)c3ccccc3)CC2)cc1 (configuration not stated)	-6.2%	?	?	0.4%[46.1 µM]	88.6%
CN(C)CCC=C1c2ccccc2C=Cc2ccccc21	-7.8%	6.51µM*	-9.8%	8.2µM*	8.5%
COc1ccc(CCNC(=O)C(=O)NCC(c2cccs2)S(=O)(=O)c2ccccc2)cc1 (configuration not stated)	0.1%	/	/	-3.4%[46.1 µM]	/
Cc1cccc(C)c1OC[C@@H](N)C(C)C	/	-18.7%	/	/	/
N#Cc1c(SCC(=O)Nc2cccc(C(F)(F)F)c2)sc2c(O)cc(=O)[nH]c12	?	2.7%[46.1 µM]	18.9%	18.6%[46.1 µM]	22.4µM*
Nc1c(C(=O)Nc2cccc(F)c2)nnn1-c1ccc2c(c1)OCCO2	-4.7%	?	-1.5%	3.98µM*	25.0%
COC1=CC2C(=O)C(C1=O)C1c3ccccc3CC21 (configuration not stated)	/	-3.0%[14.2 µM]	/	/	/
SMILES	AmpC inh detg	Marburg entry inh	AMA1-RON2 inh	LASV entry inh	AmpC no deterg
CCOC(=S)SCC(=O)Nc1nc(C)c(C)s1	-1.5%	/	29.6%	/	10µM*
COc1cccc(CNC(=O)c2cccc(N3CCCS3(=O)=O)c2)c1	5.8%	/	/	15.1%[46.1 µM]	/
N#CCCN1CCN(S(=O)(=O)c2ccc(S(=O)(=O)N3CCCCCC3)cc2)CC1	?	/	16.9%	/	-8.6%
Cc1c(C(=O)NCc2cccc(Br)c2)oc2ccc3c(c12)C(=O)CC(C)(C)O3	26.6%	-19.8%[46.1 µM]	/	/	/
Brc1cccc(-c2nnn3c2nc(NCc2ccc4c(c2)OCO4)c2ccccc23)c1	2.6%	?	/	20.6%[46.1 µM]	/
CCCCNC(=S)N(C)/N=C/c1sc(N2CCCCC2)nc1-c1cccs1	-3.3%	0.4%	/	1.1%	11.2µM*
CC1Cc2cc(S(=O)(=O)N(C)c3ccc(Br)cc3)ccc2N1C(=O)C1CC1 (configuration not stated)	14.6%	/	/	?	/
COc1ccc(S(=O)(=O)N(CC(=O)Nc2ccc(F)c(Cl)c2)c2ccc(C)cc2)cc1OC	6.3%	/	/	?	/
O=C(c1ccc(Cl)cc1)C1CCCN(Cc2cnn(-c3ccccc3)c2)C1 (configuration not stated)	8.1%	5.62µM*	?	-25.5%	61.8%
Cc1csc(SCC(=O)Nc2ccccc2C)n1	-13.0%	?	-12.3%	-0.1%	-8.9%
Cc1ccc2c(c1)C(c1ccc(F)cc1)N(C(=O)COc1ccc(Cl)cc1Cl)CC(=O)N2 (configuration not stated)	8.2%	?	/	?	/
COc1ccc(N(CC(=O)Nc2ccccc2OC)S(=O)(=O)c2ccc(NC(C)=O)cc2)cc1	1.3%	?	4.2%	3.16µM*	49.4%
COC(=O)c1c(NC(=O)/C=C/C(=O)O)sc(Cc2ccccc2)c1C	-7.8%	11.2µM*	-6.5%	-5.9%	-15.3%
CCOc1ccc(S(=O)(=O)/N=C(\N)c2ccccc2)cc1	3.8%	0.2%[46.1 µM]	13.7%	12.6µM*	-22.9%
CN(C)CCNc1ccc(CO)c2sc3ccc(O)cc3c(=O)c12	/	0.891µM*	?	1µM*	/
CCc1c(C(=O)N/N=C/c2cn[nH]c2-c2ccc(F)cc2)csc1C	?	4.0%	9.6%	2.3%	15.8µM*
COc1ccc(-c2cc(C(=O)Nc3cccc(O)c3)on2)cc1OC	10.5%	/	/	?	/
CCC(=O)N1CCc2cc(S(=O)(=O)NCCC(=O)Nc3ccc(OC)c(Cl)c3)ccc21	-1.6%	-0.6%[46.1 µM]	/	-22.8%[46.1 µM]	/
Cc1ccccc1NC(=O)CN1C(=O)S/C(=C\c2ccc(-c3cc(C(=O)O)ccc3C)o2)C1=O	56.2µM*	0.1%[46.1 µM]	-26.4%	-16.3%	-22.0%
CCCSC1=C(C#N)[C@H](c2ccc(OC)cc2)C2=C(CC(C)(C)CC2=O)N1	/	-10.0%	/	/	/
C/C(CCN1CCCc2nc(C)c(C)cc21)=N\OC[C@@H](O)[C@H]1O[C@@H]2OC(C)(C)O[C@@H]2[C@H]1O	/	-8.5%[14.2 µM]	/	/	/
COc1ccccc1C(=O)N1CCC(c2noc(-c3ccc(S(=O)(=O)N4CCCC4)cc3)n2)CC1	12.7%	-13.0%[46.1 µM]	/	-14.1%[46.1 µM]	/
Cc1nc(N2CCN(Cc3ccc4c(c3)OCO4)CC2)c2cc(-c3ccccc3)sc2n1	?	7.94µM*	?	-10.2%[46.1 µM]	48.6%

Source: PubChem (National Center for Advancing Translational Sciences (NCATS))
